Results published in PubChem BioAssay (Tox21).
“And” between values parts separate entries of the source, which are not always exact repeats. Identical values can stand only once. A structure can be active in one record and inactive in another. The source made the active and inactive calls. Where a call stands in place of a potency, no number is given. Unless noted, calls follow the shape of the dose curve; as a rule, active = well fitted curve in the direction sought with a large enough effect in the repeat runs; inconclusive = weak or mixed curves; inactive = no such curve, though single readings can be large; an effect the other way counts as inactive or inconclusive.

Legend:
[1] = qHTS assay to identify small molecule antagonists of the thyroid receptor (TR) signaling pathway - cell viability counter screen (AID 743064); also: nearly all actives have a fitted effect of over 50% in size; also: potency is read from the fitted curve at half-maximal effect
Outline: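 In-well cytotoxicity read by CellTiter-Fluor (30 min, 37 C) following 23.5 h exposure of GH3 cells bearing a TRE-luciferase sensor. Compounds were added alongside 1 nM (final) T3 to drive TR transactivation.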

[2] = qHTS assay to identify small molecule antagonists of the thyroid receptor (TR) signaling pathway (AID 743065); also: nearly all actives have a fitted effect of over 55% in size; also: potency is read from the fitted curve at half-maximal effect
Outline: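 Antagonism measured as loss of luciferase signal in GH3 cells stably carrying a TRE-luciferase reporter, co-treated with compound and T3 (1 nM final) for 23.5 h at 37 C. Viability was read in the same well by CellTiter-Fluor.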

[3] = tested on: thyroid hormone receptor (rat, GH3 cells); test: qHTS assay to identify small molecule agonists of the thyroid receptor (TR) signaling pathway (AID 743066; calls by dose curve; also: potency is read from the fitted curve at half-maximal effect)
[4] = qHTS assay to identify small molecule antagonists of the estrogen receptor alpha (ER-alpha) signaling pathway - cell viability counter screen (AID 743074; calls by dose curve; also: nearly all actives have a fitted effect of over 45% in size; also: potency is read from the fitted curve at half-maximal effect)
[5] = molecular target: Estrogen receptor (Homo sapiens) (UniProt P03372); test: qHTS assay to identify small molecule agonists of the estrogen receptor alpha (ER-alpha) signaling pathway (AID 743075; calls by dose curve; also: potency is read from the fitted curve at half-maximal effect)
[6] = molecular target: Estrogen receptor (Homo sapiens) (UniProt P03372); test: qHTS assay to identify small molecule agonists of the estrogen receptor alpha (ER-alpha) signaling pathway using the BG1 cell line (AID 743079); also: nearly all actives have a fitted effect of over 20% in size; also: potency is read from the fitted curve at half-maximal effect
[7] = qHTS assay to identify small molecule antagonists of the estrogen receptor alpha (ER-alpha) signaling pathway using the BG1 cell line (AID 743080; calls by dose curve; also: nearly all actives have a fitted effect of over 25% in size; also: potency is read from the fitted curve at half-maximal effect)
Outline: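 Antagonist mode: compounds in DMSO were pinned onto BG1-Luc-4E2 cells alongside 17beta-estradiol agonist, incubated 21.5 h, and ERE-driven luciferase measured with ONE-Glo. Cytotoxicity was multiplexed using CellTiter-Fluor fluorescence.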

[8] = qHTS assay to identify small molecule antagonists of the estrogen receptor alpha (ER-alpha) signaling pathway using the BG1 cell line - cell viability counter screen (AID 743081);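 also: compound given together with 17beta-estradiol as the ER stimulus; series mostly up to about 70 µM; nearly all actives have a fitted effect of over 45% in size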
[9] = molecular target: Aromatase (Homo sapiens) (UniProt P11511); test: qHTS assay to identify aromatase inhibitors (AID 743083); also: nearly all actives have a fitted effect of over 55% in size; also: potency is read from the fitted curve at half-maximal effect
[10] = qHTS assay to identify aromatase inhibitors - cell viability counter screen (AID 743084);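 also: cells stimulated with testosterone during compound exposure; nearly all actives have a fitted effect of over 55% in size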
[11] = molecular target: Aryl hydrocarbon receptor (Homo sapiens) (UniProt P35869); test: qHTS assay to identify small molecule that activate the aryl hydrocarbon receptor (AhR) signaling pathway (AID 743085); also: nearly all actives have a fitted effect of over 15% in size; also: potency is read from the fitted curve at half-maximal effect;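 as to activation: HG2L7.5c1 human HepG2 liver cells with stably integrated DRE-driven firefly reporter; series mostly up to about 70 µM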
Outline: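 Luminescence (ONE-Glo) from a dioxin-responsive-element luciferase reporter in HG2L7.5c1 HepG2 cells after 24 hr compound exposure at 37C; viability measured by CellTiter-Fluor fluorescence beforehand.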

[12] = molecular target: Peroxisome proliferator-activated receptor gamma (Homo sapiens) (UniProt P37231); test: qHTS assay to identify small molecule antagonists of the peroxisome proliferator-activated receptor gamma (PPARg) signaling pathway (AID 743191; calls by dose curve; also: nearly all actives have a fitted effect of over 30% in size; also: potency is read from the fitted curve at half-maximal effect)
Outline: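 Beta-lactamase reporter under UAS control in HEK293H PPARg-bla cells; compound treatment 17 h at 37C. Read-out: fluorescence intensity after 1 h room-temperature incubation with LiveBLAzer B/G FRET substrate.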

[13] = qHTS assay for small molecule agonists of the antioxidant response element (ARE) signaling pathway - cell viability counter screen (AID 743203; calls by dose curve; also: nearly all actives have a fitted effect of over 55% in size; also: potency is read from the fitted curve at half-maximal effect)
Outline: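 ATP content via CellTiter-Glo luminescence served as the viability measure. Cells: ARE-bla HepG2, 2,000 per well. Exposure: 16 hrs, 37C/5% CO2.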

[14] = qHTS assay for small molecule activators of the heat shock response signaling pathway - cell viability counter screen (AID 743209); also: nearly all actives have a fitted effect of over 50% in size
Outline: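 Compounds dissolved in DMSO were added to overnight-plated HSE-bla HeLa cells and left 5 h at 37 C. Cell viability was quantified by luminescence using CellTiter-Glo.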

[15] = qHTS assay to identify small molecule that activate the aryl hydrocarbon receptor (AhR) signaling pathway - cell viability counter screen (AID 743086); also: nearly all actives have a fitted effect of over 45% in size; also: potency is read from the fitted curve at half-maximal effect
Outline: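 Cytotoxicity counter screen: CellTiter-Fluor signal (30 min, 37 C) in 4000 HepG2 cells/well carrying the DRE-luciferase reporter, following 24 h compound exposure at 37 C.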

[16] = molecular target: Peroxisome proliferator-activated receptor gamma (Homo sapiens) (UniProt P37231); test: qHTS assay to identify small molecule agonists of the peroxisome proliferator-activated receptor gamma (PPARg) signaling pathway (AID 743094; active = well fitted activation curve with a large enough effect in the signal ratio in the repeat runs, not every such curve was filed as active; inconclusive = weak or mixed curves, or effect the other way; inactive = no such curve, though single readings can be large or run the other way; the % refers to the signal ratio)
Outline: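 Agonism was assessed in a beta-lactamase reporter system, HEK293H cells with a stably integrated UAS-bla construct under PPARg control; the 17 h treatment at 37C preceded a 1 h room-temperature FRET substrate read.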

[17] = qHTS assay to identify small molecule antagonists of the peroxisome proliferator-activated receptor gamma (PPARg) signaling pathway - cell viability counter screen (AID 743194); conditions: Potency: co-treated with 50 nM rosiglitazone; also: nearly all actives have a fitted effect of over 55% in size
Outline: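 Viability was measured as CellTiter-Glo luminescence in GeneBLAzer PPARg UAS-bla HEK293H cells. These cells had been exposed 17 h at 37 C to compounds together with rosiglitazone at 50 nM final, with the beta-lactamase readout taken in the same wells.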

[18] = qHTS assay for small molecule agonists of the antioxidant response element (ARE) signaling pathway (AID 743202; active = well fitted activation curve with a large enough effect in the signal ratio in the repeat runs, not every such curve was filed as active; inconclusive = weak or mixed curves, or effect the other way; inactive = no such curve, though single readings can be large or run the other way; the % refers to the signal ratio; also: potency is read from the fitted curve at half-maximal effect)
Outline: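 Beta-lactamase reporter activity, read as fluorescence intensity, reflects ARE/Nrf2 pathway induction in HepG2 cells after 16 h compound exposure at 37 C; substrate loading was 2 h at room temperature.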

[19] = qHTS assay for small molecule activators of the heat shock response signaling pathway (AID 743210; active = well fitted activation curve with a large enough effect in the signal ratio in the repeat runs, with a control signal flat, not every such curve was filed as active; inconclusive = weak or mixed curves; the % refers to the signal ratio;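 also: HeLa cells with beta-lactamase reporter driven by heat shock elements; series mostly up to about 63 µM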)
Outline: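 Fluorescence from a cleaved B/G FRET substrate (2.5 h, room temp) reports HSE-driven beta-lactamase in HeLa cells treated 5 h at 37 C with DMSO-dissolved compounds.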

[20] = molecular target: Estrogen receptor (Homo sapiens) (UniProt P03372); test: qHTS assay to identify small molecule antagonists of the estrogen receptor alpha (ER-alpha) signaling pathway (AID 743069; active = well fitted curve in the direction sought with a large enough effect in the signal ratio in the repeat runs, not every such curve was filed as active; inconclusive = weak or mixed curves, or effect the other way; inactive = no such curve, though single readings can be large or run the other way; the % refers to the signal ratio)
Outline: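 Fluorescence intensity from a beta-lactamase FRET substrate served as the read-out. Cells: HEK293 with stably integrated ER-alpha-UAS-bla reporter. Agonist 17beta-estradiol was co-added with compounds; incubation 18 hr at 37C, substrate 2 hr at room temperature.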

Aryl hydrocarbon receptor (Homo sapiens), sequence (P35869 whole entry, looked up): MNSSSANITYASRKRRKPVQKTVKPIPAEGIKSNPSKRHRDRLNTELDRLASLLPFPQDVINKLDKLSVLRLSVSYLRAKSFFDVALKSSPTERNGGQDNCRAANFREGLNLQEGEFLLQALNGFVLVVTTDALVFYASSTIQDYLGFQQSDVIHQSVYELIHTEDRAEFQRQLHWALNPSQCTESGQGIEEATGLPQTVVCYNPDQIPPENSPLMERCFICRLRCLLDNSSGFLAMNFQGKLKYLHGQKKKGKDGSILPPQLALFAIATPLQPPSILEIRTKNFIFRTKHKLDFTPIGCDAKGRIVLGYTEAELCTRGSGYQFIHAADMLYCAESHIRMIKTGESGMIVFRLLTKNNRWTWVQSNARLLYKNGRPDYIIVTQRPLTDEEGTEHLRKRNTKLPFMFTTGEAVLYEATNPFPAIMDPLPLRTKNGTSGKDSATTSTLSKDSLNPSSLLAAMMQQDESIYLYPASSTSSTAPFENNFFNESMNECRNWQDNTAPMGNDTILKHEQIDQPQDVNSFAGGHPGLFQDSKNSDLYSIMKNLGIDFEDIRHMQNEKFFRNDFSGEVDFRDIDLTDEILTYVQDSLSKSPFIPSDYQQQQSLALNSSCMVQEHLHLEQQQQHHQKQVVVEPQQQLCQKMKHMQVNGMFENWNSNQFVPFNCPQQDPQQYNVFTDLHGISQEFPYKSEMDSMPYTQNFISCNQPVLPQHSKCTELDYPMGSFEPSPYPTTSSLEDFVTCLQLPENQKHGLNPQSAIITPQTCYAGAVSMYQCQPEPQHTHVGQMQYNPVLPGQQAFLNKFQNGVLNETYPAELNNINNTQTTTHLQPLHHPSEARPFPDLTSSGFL
Estrogen receptor (Homo sapiens), sequence (P03372 whole entry, looked up): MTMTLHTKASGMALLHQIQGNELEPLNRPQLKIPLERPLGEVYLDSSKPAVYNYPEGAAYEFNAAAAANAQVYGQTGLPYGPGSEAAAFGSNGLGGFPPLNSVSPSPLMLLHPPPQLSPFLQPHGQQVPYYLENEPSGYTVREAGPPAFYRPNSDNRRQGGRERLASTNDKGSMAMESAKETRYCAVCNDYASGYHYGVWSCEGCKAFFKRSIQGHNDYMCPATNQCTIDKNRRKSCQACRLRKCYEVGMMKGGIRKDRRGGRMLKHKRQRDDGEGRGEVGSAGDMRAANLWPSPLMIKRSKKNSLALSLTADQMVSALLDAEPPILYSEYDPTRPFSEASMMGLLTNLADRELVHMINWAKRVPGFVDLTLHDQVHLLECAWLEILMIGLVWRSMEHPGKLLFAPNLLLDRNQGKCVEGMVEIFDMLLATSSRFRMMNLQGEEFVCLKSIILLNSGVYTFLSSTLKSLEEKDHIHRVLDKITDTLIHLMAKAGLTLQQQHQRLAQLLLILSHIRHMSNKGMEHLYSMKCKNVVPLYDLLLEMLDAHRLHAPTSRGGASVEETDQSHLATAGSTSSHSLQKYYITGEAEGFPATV
Aromatase (Homo sapiens), sequence (P11511 whole entry, looked up): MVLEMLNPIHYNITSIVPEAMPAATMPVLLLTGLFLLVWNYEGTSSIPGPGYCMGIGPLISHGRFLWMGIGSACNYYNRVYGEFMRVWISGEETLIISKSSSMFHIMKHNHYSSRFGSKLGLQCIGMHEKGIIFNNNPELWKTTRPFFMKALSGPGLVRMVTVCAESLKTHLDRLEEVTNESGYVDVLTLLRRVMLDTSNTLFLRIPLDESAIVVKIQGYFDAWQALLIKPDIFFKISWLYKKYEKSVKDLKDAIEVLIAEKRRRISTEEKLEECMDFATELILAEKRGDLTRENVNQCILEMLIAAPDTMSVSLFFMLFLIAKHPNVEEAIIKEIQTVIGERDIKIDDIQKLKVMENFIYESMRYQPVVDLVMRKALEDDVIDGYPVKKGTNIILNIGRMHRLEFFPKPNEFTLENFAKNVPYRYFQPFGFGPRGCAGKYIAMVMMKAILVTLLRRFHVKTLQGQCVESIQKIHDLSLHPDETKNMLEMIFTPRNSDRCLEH
Peroxisome proliferator-activated receptor gamma (Homo sapiens), sequence (P37231 whole entry, looked up): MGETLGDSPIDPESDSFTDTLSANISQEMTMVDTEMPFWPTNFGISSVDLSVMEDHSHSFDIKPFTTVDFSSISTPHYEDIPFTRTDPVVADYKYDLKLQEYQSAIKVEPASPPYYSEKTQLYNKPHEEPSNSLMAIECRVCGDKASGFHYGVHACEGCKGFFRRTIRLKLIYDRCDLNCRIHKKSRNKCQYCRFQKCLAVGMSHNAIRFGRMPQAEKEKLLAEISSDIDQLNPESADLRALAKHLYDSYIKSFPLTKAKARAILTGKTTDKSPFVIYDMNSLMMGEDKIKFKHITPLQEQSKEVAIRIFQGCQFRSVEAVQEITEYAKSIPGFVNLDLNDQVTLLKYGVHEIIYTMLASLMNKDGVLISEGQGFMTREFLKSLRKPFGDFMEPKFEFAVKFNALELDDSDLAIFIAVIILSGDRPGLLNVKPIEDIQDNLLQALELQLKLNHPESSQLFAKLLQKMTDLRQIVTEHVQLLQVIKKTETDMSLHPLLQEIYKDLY

Row | Structure (SMILES) | Potency [1] | Potency [2] | Potency [3] | Potency [4] | Potency [5] | Potency [6] | Potency [7] | Potency [8] | Potency [9] | Potency [10] | Potency [11] | Potency [12] | Potency [13] | Potency [14] | Potency [15] | Potency [16] | Potency [17] | Potency [18] | Potency [19] | Potency [20]
1 | O=P(OCC(Br)CBr)(OCC(Br)CBr)OCC(Br)CBr (centres undefined) | 43.8 µM (active) and 51.7 µM (active) | 27.7 µM (active) and 23.1 µM (active) | inactive | inactive | inactive | inactive | inactive | inactive | 61.9 µM (active) | inactive | inactive | 44.2 µM (active) | 36.6 µM (active) | inactive | – | – | – | – | – | –
2 | CC(O)CN1CCN(CC(=O)[O-])CCN(CC(=O)[O-])CCN(CC(=O)[O-])CC1.[Gd+3] (centres undefined) | inactive | inactive | inactive | inactive and 21.3 µM (active) | inactive and 23.9 µM [inconclusive] (active) | inactive and 5.31 µM (active) | inactive | inactive | inactive | inactive | inactive | – | inactive | inactive | inactive | inactive | inactive | inactive | inactive | –
3 | Cc1nnc(-c2ccccc2)c(=O)n1N | inactive | inactive | inactive | inactive | – | – | inactive | inactive | inactive | inactive | – | – | inactive | inactive | inactive | inactive | inactive | inactive | inactive | inactive
4 | O=C(Cl)OCCOCCOC(=O)Cl | inactive | inactive | 27.3 µM (active) | – | inactive | inactive | inactive | inactive | inactive | inactive | inactive | – | inactive | inactive | inactive | inactive | inactive | – | – | inactive
5 | CCOP(=S)(OCC)Oc1ccc(S(C)=O)cc1 (centres undefined) | inactive | inactive | inactive | inactive | inactive | inactive | inactive | inactive | inactive | inactive | 10.9 µM (active) | inactive | inactive | inactive | inactive | inactive | inactive | inactive | inactive | –
6 | N#CC(C#N)=C(C#N)C#N | inactive | inactive | inactive | inactive | inactive | inactive | inactive | inactive | inactive | inactive | inactive | inactive | inactive | inactive | inactive | inactive | inactive | 7.17 µM (active) | inactive | –
7 | OCC1CO1 (centres undefined) | inactive | inactive | inactive | inactive | inactive | inactive | inactive | inactive | inactive | inactive | inactive | inactive | inactive | inactive | inactive | inactive | inactive | inactive | inactive | –
8 | CCc1ccccc1N | inactive | inactive | inactive | inactive | inactive | inactive | inactive | inactive | inactive | inactive | inactive | inactive | inactive | inactive | inactive | inactive | – | – | inactive | –
9 | CC(=O)OC(c1ccccc1)C(Cl)(Cl)Cl (centres undefined) | inactive | inactive | inactive | inactive | inactive | – | 68.6 µM (active) | inactive | – | inactive | – | – | inactive | inactive | inactive | inactive | inactive | inactive | inactive | inactive
10 | O=CC=O | inactive | inactive | inactive | inactive | inactive | inactive and 28.1 µM (active) | inactive | inactive | inactive | inactive | inactive | inactive | inactive | inactive | inactive | inactive | inactive | inactive | inactive | –
11 | OCCSSCCO | inactive | inactive | inactive | inactive | inactive | inactive | inactive | inactive | inactive | inactive | inactive | – | inactive | inactive | inactive | inactive | inactive | – | inactive | –
12 | CCCC1CCCCN1 (centres undefined) | inactive | inactive | inactive | inactive | inactive | inactive | inactive | inactive | inactive | inactive | inactive | – | inactive | inactive | inactive | inactive | inactive | inactive | inactive | –
13 | Cc1nc2ccccc2c(=O)n1-c1ccccc1Cl | 30 µM (active) | inactive | inactive | – | inactive | 33.6 µM (active) | inactive | – | inactive | – | inactive | inactive | inactive | inactive | 47.5 µM (active) | inactive | inactive | – | inactive | inactive
